Screening results (PubChem BioAssay)
Rows were chosen to be rich in hits. Some 2.4% of all compounds tested hit in one or more screens of this group.
LEDGF integ inh = blocks HIV-1 LEDGF/p75-dependent DNA integration | TR-FRET IN-LEDGF/p75 DNA integration, Eu/Cy5 | inhibition, % at 3.7 µM | actives 0.64% (n = 370,000) | AID 743269;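 active = inhibition above the screen-wide mean plus 3 SD, cut at about 13% in these data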;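 note: signal is the Cy5 over europium emission ratio at 671 and 618 nm; 0% = plate median of compound wells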
PLCb3 inh = PLC-beta3 (human) inhibition, primary screen; Q01970; actives 0.18% (n = 370,000); inhibition, % at 12.2 µM; Purified PLC-beta3, fluorogenic substrate, fluorescence;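 note: 0% = median of compound wells on plate and 100% = full blocker control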
PLCg1 inh = inhibitors of human phospholipase C gamma1 | P19174 | purified PLC-gamma1, fluorogenic substrate, fluorescence | inhibition, % at 12.2 µM | actives 0.84% (n = 370,000); in the data active = inhibition above about 9.5%
MBD2 inh = MBD2-methylated oligo binding inhibition; TR-FRET, MBD2 binding to methylated oligonucleotide; AID 686964; actives 0.31% (n = 370,000); Q9UBB5; inhibition, % at 4.4 µM; in the data active = inhibition above about 13%
Target sequence (Q9UBB5 whole entry, looked up): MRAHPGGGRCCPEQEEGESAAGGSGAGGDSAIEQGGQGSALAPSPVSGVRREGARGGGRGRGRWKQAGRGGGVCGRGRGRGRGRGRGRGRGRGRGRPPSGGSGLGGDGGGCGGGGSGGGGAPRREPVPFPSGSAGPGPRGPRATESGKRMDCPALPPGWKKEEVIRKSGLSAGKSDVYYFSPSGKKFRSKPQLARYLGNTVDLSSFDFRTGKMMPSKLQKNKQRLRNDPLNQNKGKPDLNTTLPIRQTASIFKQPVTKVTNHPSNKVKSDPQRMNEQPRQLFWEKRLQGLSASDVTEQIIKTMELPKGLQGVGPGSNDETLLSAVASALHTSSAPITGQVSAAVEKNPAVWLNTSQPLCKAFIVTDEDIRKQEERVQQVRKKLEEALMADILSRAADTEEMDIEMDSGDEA
UHRF1 binding = blocks human UHRF1 binding to methylated DNA | Q96T88 | UHRF1 binding to methylated oligo, TR-FRET | inhibition, % at 4.4 µM | actives 0.75% (n = 370,000); in the data active = inhibition above about 21%;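 note: UHRF1 SRA domain binding a hemimethylated CpG hairpin DNA probe; 0% = median of test compound wells and 100% = reference inhibitor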
PLCgamma1 ctr = inhibits human PLC-gamma1 in PLC-beta3 counter-screen | shares compounds with PLCg1 inh | purified PLC-gamma1, fluorogenic substrate, fluorescence | actives 3.1% (n = 3,300) | inhibition, % at 12.3 µM; in the data active = inhibition above about 9.5%
PLCb3 confirm = confirmation of human PLC-beta3 inhibitors | purified PLC-beta3, fluorogenic substrate fluorescence | actives 1% (n = 3,300) | AID 743261 | inhibition, % at 12.3 µM | shares compounds with PLCg1 inh
The depositor's hits bear a star; . = no result shown. Cut-off read from the data, not from the text of the source, unless noted: active = inhibition above about 11%; inactive = the rest.

SMILES	LEDGF integ inh	PLCb3 inh	PLCg1 inh	MBD2 inh	UHRF1 binding	PLCgamma1 ctr	PLCb3 confirm
O=C(NCCc1ccccc1)c1ccc([N+](=O)[O-])cc1	-4.3	1.9	3.6	0.5	0.0	.	.
COc1ccc(S(=O)(=O)NCc2ccc(C(=O)NCCN(C)Cc3ccccc3)cc2)cc1	3.9	7.0	9.8*	-3.0	0.2	-10.1	-2.1
COc1ccc(C(=O)Nc2ccc(S(=O)(=O)N3CCCCC3C)cc2)c(OC)c1OC (stereo not drawn)	0.2	11.9*	10.3*	-0.3	0.2	3.2	-0.5
O=C(CN1C(=O)C2(OCCCO2)c2ccccc21)NCc1ccc2ccccc2c1	2.0	2.3	-2.5	-5.6	-0.2	.	.
CC(=O)Nc1c([N+](=O)[O-])cc2[nH]c(=O)[nH]c2c1[N+](=O)[O-]	4.6	11.5*	12.4*	-11.6	-0.8	-7.1	0.0
CC(=O)Nc1cccc(CP(=O)(c2ccccc2)c2ccccc2)c1	5.7	-1.5	13.3*	2.9	3.1	0.6	2.7
CCCOc1c(OC)cccc1C1CC(=O)Nc2cc(OC)c(OC)c(OC)c21 (stereo not drawn)	0.3	1.3	3.6	-0.1	-1.1	.	.
Cc1cccc(C(=O)Nc2nc3ncccn3c2-c2ccc(F)c(F)c2)c1	-0.2	-255.3	-206.5	-0.1	-3.5	.	.
CCn1nc(C)c(NC(=O)CSc2nnc(-c3ccco3)n2C)c1C	2.5	10.9*	7.3	-7.3	2.9	-2.1	2.2
COc1c(C=O)cc2c3c1CCCN3CCC2	0.8	-35.6	-23.2	-6.9	-0.2	.	.
Cc1cc(C(=O)COC(=O)CC2Sc3ccccc3NC2=O)c(C)n1-c1cccc(C(F)(F)F)c1 (stereo not drawn)	-2.8	0.2	-0.8	-1.7	0.2	.	.
Nc1nc(-c2ccco2)nn1C(=O)c1ccccc1	1.9	1.8	-1.2	-5.0	2.5	.	.
O=C(NC1CCCCN(Cc2cccc(Cl)c2)C1=O)c1ccc2ccccc2c1 (stereo not drawn)	3.2	3.4	0.9	4.8	-2.6	.	.
Nc1nn(-c2ccccc2)c(N)c1N=Nc1cccc(F)c1	-2.1	-4.9	3.4	0.3	3.4	.	.
CCCC(=O)Nc1ccc(C)c(O)c1	-1.7	5.3	1.5	3.2	3.2	.	.
COc1ccc(OCCCC(=O)Nc2ccc(N3CCCCC3)cc2)cc1	2.8	9.9	10.1*	-1.6	2.9	-3.1	0.0
CC(=O)C1(C(=O)NCc2ccccc2)CC(c2ccccc2C(F)(F)F)=NO1 (stereo not drawn)	1.9	0.7	-1.1	1.4	-2.4	.	.
COc1cccc(NC(=O)N(Cc2cc3cc(C)cc(C)c3[nH]c2=O)CC2COCCO2)c1 (stereo not drawn)	-0.1	9.9	11.3*	-3.7	1.8	-7.3	-4.0
COC(=O)[C@]12C[C@H](CC(=O)NCCC(C)C)C(=O)N(Cc3cccc4ccccc34)C1=C[C@H](C1CCCC1)O[C@@H]2C	-1.7	2.7	2.5	1.0	-0.8	.	.
CC(C)CC(N)c1csc(NC(=O)c2cc(C(C)(C)C)nn2Cc2ccccc2)n1 (stereo not drawn)	8.3	4.8	15.5*	-0.7	1.6	-3.3	-0.7
COc1ccc(Cn2nc(C(=O)O)c3ccccc3c2=O)cc1F	-10.0	-10.7	-1.7	3.4	0.8	.	.
CCC1Oc2ccccc2N(CC(=O)N2CCCC2)C1=O (stereo not drawn)	-1.5	8.0	9.7*	-1.2	2.2	-2.0	-0.1
Cc1ccc(-n2c(SCC(=O)c3ccc(F)cc3)nnc2-c2cccnc2)cc1	-0.5	3.7	3.5	-5.4	0.6	.	.
CSc1cccc(NC(=S)N(CCCN2CCCC2)Cc2cccs2)c1	3.5	2.1	12.6*	-6.2	2.0	-9.0	-3.2
COc1ccc(/C=C2\N=C(c3ccc(C)cc3)OC2=O)cc1	-3.9	-6.5	1.2	-1.7	0.4	.	.
SMILES	LEDGF integ inh	PLCb3 inh	PLCg1 inh	MBD2 inh	UHRF1 binding	PLCgamma1 ctr	PLCb3 confirm
Cc1cc(NC(=O)c2ccco2)no1	3.9	4.5	17.6*	-4.3	0.1	-3.2	0.8
CCn1cc(CN2CCC(n3nccc3NC(=O)CCOc3ccccc3)CC2)cn1	1.0	-2.0	13.4*	-7.6	0.5	-4.8	-1.4
COc1ccc(C(c2nnnn2Cc2ccccc2)N2CCN(C/C=C/c3ccccc3)CC2)cc1 (stereo not drawn)	1.7	1.3	14.2*	-7.1	2.1	-1.9	-0.6
CCOc1cc(CNCC2CCCN2CC)cc(Cl)c1OC (stereo not drawn)	3.8	1.4	11.9*	1.4	3.7	-1.2	-1.0
COc1ccccc1-c1cccc2c3c([nH]c12)[C@@H]1C[C@H]2[C@@H](CN1CC3)[C@H](C)ON2C	1.2	-40.7	-33.8	3.7	0.6	.	.
CC(C)C(NC(=O)[C@H](Cc1ccc(O)cc1)NC(=O)OC(C)(C)C)P(=O)(O)OC(Cc1ccccc1)C(=O)O (stereo partly drawn)	-1.1	-0.4	-1.5	3.4	2.9	.	.
COc1ccccc1C/C(N)=N/O	-1.5	11.3*	1.3	-3.8	-1.0	1.6	-74.9
Cc1ccc(-n2nnnc2CNC(=O)C2CC(=O)N(c3ccccc3)C2)cc1C (stereo not drawn)	8.0	-2.7	13.4*	4.6	-0.1	1.6	1.7
COc1cccc(C(=O)NN2CC(O)=C(c3nc4ccccc4s3)C2=N)c1	1.8	-4.7	-2.9	4.0	-3.6	.	.
Cn1cnnc1Sc1ccc(C(=O)NCCC23CC4CC(CC(C4)C2)C3)cc1[N+](=O)[O-]	1.0	3.1	9.5*	0.6	1.7	-1.7	-3.5
CC(O)CN(CCC(N)=O)CCC(N)=O (stereo not drawn)	2.2	-0.1	10.1*	0.2	4.2	-0.8	-1.1
c1ccc2c(c1)-c1nc3ccccc3cc1C2N1CCCCC1 (stereo not drawn)	8.8	-29.1	-27.7	-7.6	-8.2	.	.
N#CC(c1ccc(Cl)cc1)c1ccc(Cl)nn1 (stereo not drawn)	-1.3	11.7*	8.2	-6.5	1.6	-3.6	-0.6
O=C(NCCc1ccccc1)C1CCN(S(=O)(=O)c2cccs2)CC1	3.2	8.6	9.8*	1.0	3.0	-6.0	-4.0
O=C(OC1CC2CC1[C@H]1CCCCN1C2=O)N1CCN(S(=O)(=O)c2ccccc2)CC1 (stereo partly drawn)	-3.4	0.9	3.8	1.7	-3.3	.	.
C/C(=C/c1nc(N)n(Cc2ccccc2)c1Cc1ccccc1)Cn1[nH]c(=O)n(-c2ccccc2)c1=O	1.4	-1.4	0.5	5.1	6.3	.	.
